Measurements published in PubChem BioAssay.
Values joined by “and” are separate entries in the source; they are usually repeats but may differ in a detail not shown here. Equal values may be shown once. Inconclusive results are not listed. Where a structure was tested more than once in an assay, its records may differ in their call. Active and inactive are the calls of the source.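 Rule for the calls, unless noted: active = normalized viability below 100% at a tested concentration; inactive = the rest.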

Experiments:
[1] = viability loss in pontine glioma line – cell-based, SU-DIPG-XXV, MIPE5.0, CellTiter-Glo, qHTS, dose response (AID 1347065; cut-off not given, nearly all actives have AC50 up to about 26 µM;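 note: cells exposed to compound for 48 hours before ATP readout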); conditions: CellTiter-Glo ATP luminescence
[2] = SU-DIPG-XXV glioma cell viability, MIPE5.0 library, qHTS (AID 1347068; cut-off not given, nearly all actives have IC50 up to about 30 µM)
[3] = sensitizers of A549 cells to miR-34 induction, primary screen, imaging, A549 dox-inducible miR-34, nuclei and caspase counts (AID 1347080;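 active = compounds whose cell count with miR-34 switched on is under 0.7 times the count with it off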); conditions: A549 miR-34 inducible, Hoechst nuclei count, 48 h
[4] = survival rescue of mitochondrial mutant cells in low glucose, primary screen, MELAS cybrids, Rieske KO mouse fibroblasts, CellTiter-Glo (AID 1508586;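 active = mean z-score across replicates of 1.96 or higher in either the MELAS or the Rieske mutant cell line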;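 note: z relative to plate mean and SD of compound and empty wells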)
[5] = target: NAD(+) hydrolase SARM1 (Homo sapiens) (UniProt Q6SZW1); assay: SARM1 TIR NADase inhibitors, cell lysate, NAD-Glo luminescence (AID 1508614;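 active = compound whose remaining NAD level is above about 45 nM, limit read from the data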;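 note: higher remaining NAD means stronger inhibition of SARM1 NADase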); conditions: SAM-TIR HEK293T lysate NADase, at 1 µM, stronger effect = higher value
[6] = viability rescue of complex I mutant cybrids, primary screen, cell-based, galactose medium, ATP luminescence (AID 1645843;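 active = z-score of at least 1.8 in each of two replicates, scored against plate mean and spread of sample wells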;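 note: positive z means more ATP and so rescue of galactose-driven cybrid death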); conditions: complex I mutant cybrid cells, 72 h, stronger effect = higher value
[7] = SU-DIPG-VI glioma cell viability, MIPE4.0 library, CellTiter-Glo luminescence, qHTS (AID 1347066; cut-off not given, nearly all actives have AC50 up to about 30 µM;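 note: cells exposed to compound for 48 hours before readout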); conditions: CellTiter-Glo ATP luminescence
[8] = target: Mitogen-activated protein kinase 7 (Homo sapiens) (UniProt Q13164); assay: ERK5 transactivation activators in reporter cells, primary screen, cell-based, HTS (AID 1508626;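 active = luciferase signal above three times the same-plate solvent-only control wells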;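 note: luciferase driven by Gal4-ERK5 fusion binding five Gal4 sites before minimal TATA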); conditions: HeLa Gal4-ERK5 transactivation, 18 h, at 5 µM, stronger effect = higher value
[9] = inhibitors of Cryptococcus chitosan production, flow cytometry, Cibacron Brilliant Red staining (AID 1347148; call rule not given here;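 note: compound exposure lasted three days at 37 degrees C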); conditions: Cryptococcus neoformans chitosan, stronger effect = lower value; at 10 µM unless noted
[10] = phospholipid biosynthesis inhibitors in animal cells, primary screen, cell-based, LOPAC library, screen 4 (AID 1347384; call rule not given here); conditions: phospholipid biosynthesis inhibition screen, at 10 µM
[11] = modifiers of HSF1 nuclear foci, imaging, Selleck Cancer Library (AID 1347162; in the data active = plate-normalised HSF1 focus index below about 0.46); conditions: human cells, at 10 µM; SSMD: measured here: HSF1 foci SSMD mean; cell count: measured here: cell number; plate-normalised HSF1 focus index: stronger effect = lower value
[12] = ovarian cancer cell viability with rucaparib, profiling panel, oncology-focused library, rucaparib conditional (AID 1508598); conditions: patient-derived ovarian cancer cells, CellTiter-Glo viability, 144 h, stronger effect = lower value
[13] = stronger effect = lower value, cell number ratio, induced over uninduced
[14] = measured here: relative caspase fold change +Dox/-Dox
[15] = measured here: total cells with miR-34 induction, stronger effect = lower value
[16] = measured here: total cells without miR-34 induction
[17] = MELAS cybrid survival, CellTiter-Glo 48 h, stronger effect = higher value
[18] = Rieske KO mouse fibroblast survival, CellTiter-Glo 72 h

Sequence of NAD(+) hydrolase SARM1 (Homo sapiens) (Q6SZW1 whole entry, looked up): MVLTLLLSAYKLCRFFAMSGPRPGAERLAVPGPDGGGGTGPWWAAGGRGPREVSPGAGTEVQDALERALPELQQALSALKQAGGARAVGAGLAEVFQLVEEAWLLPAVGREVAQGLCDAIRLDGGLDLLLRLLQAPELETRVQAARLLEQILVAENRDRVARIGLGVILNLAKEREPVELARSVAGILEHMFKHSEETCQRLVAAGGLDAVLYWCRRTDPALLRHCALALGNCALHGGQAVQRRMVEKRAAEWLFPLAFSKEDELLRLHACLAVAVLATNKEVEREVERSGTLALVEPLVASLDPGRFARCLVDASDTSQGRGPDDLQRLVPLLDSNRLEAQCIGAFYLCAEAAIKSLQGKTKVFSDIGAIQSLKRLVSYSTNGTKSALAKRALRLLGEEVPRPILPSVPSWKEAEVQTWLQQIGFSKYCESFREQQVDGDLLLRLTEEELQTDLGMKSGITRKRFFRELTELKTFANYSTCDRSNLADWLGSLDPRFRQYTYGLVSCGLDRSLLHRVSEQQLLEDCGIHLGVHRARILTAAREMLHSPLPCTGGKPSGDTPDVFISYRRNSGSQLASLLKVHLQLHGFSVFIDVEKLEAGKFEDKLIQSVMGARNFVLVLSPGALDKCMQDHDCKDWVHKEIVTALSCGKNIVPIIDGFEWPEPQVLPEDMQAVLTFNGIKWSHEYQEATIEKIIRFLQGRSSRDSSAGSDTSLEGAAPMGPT
Sequence of Mitogen-activated protein kinase 7 (Homo sapiens) (Q13164 whole entry, looked up, the tested form may be a part): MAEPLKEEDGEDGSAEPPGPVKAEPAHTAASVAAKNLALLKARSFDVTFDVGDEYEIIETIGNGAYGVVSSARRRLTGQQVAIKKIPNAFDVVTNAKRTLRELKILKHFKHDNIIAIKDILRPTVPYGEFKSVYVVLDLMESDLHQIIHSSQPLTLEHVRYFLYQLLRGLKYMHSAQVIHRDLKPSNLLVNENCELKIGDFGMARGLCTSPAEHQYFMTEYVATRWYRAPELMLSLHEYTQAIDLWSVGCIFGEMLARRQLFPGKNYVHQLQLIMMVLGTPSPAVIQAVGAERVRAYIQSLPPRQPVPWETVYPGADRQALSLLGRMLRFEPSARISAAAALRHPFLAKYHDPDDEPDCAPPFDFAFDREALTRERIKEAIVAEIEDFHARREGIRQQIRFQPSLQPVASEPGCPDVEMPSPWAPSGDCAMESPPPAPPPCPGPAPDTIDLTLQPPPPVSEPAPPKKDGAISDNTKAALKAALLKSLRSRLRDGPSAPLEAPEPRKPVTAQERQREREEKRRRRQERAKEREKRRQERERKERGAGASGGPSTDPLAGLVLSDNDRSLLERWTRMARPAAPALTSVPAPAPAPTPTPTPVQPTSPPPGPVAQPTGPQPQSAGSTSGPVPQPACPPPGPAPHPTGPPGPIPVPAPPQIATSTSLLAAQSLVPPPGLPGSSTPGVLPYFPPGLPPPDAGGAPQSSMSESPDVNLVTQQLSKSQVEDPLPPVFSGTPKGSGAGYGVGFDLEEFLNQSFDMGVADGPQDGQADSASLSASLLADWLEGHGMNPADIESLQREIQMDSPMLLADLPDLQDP

C#C[C@]1(O)CC[C@H]2[C@@H]3[C@H](C)CC4=C(CCC(=O)C4)[C@H]3CC[C@@]21C
outcome [1]: inactive | outcome [2]: inactive | fold change [3, 13]: 0.908 (inactive) and 0.883 (inactive) | fold change [3, 14]: 0.948 and 1.2 | cell count [3, 15]: 5910 and 8230 | cell count [3, 16]: 6510 and 9320 | z-score [4, 17]: 0.727 (inactive) and 0.175 (inactive) | z-score [4, 18]: 0.291 and -0.0373 | remaining NAD [5]: 10 nM (inactive) | z-score [6]: -0.015 (inactive)

COc1cc2nc(N3CCN(C(=O)C4CCCO4)CC3)nc(N)c2cc1OC (centres undefined)
outcome [7]: inactive | z-score [4, 17]: -0.37 (inactive) and 0.933 (inactive) and -0.482 (inactive) | z-score [4, 18]: 0.344 and 0.726 and -1.05 | remaining NAD [5]: 10 nM (inactive) | luciferase signal [8]: 64 AU (inactive)

Fc1ccc(C(c2ccc(F)cc2)N2CCN(C/C=C/c3ccccc3)CC2)cc1
outcome [7]: inactive | fold fluorescence [9]: 3.48 [at 123.6 µM] (inactive) | outcome [10]: inactive | z-score [4, 17]: -1.68 (inactive) and -0.773 (inactive) | z-score [4, 18]: -0.315 and -0.0521 | remaining NAD [5]: 10 nM (inactive) | luciferase signal [8]: 116 AU (inactive) | z-score [6]: -1.04 (inactive) and -1.24 (inactive) and -2.23 (inactive)

CC(C)(C)NC(=O)[C@@H]1CN(Cc2cccnc2)CCN1C[C@@H](O)C[C@@H](Cc1ccccc1)C(=O)N[C@H]1c2ccccc2C[C@H]1O
AC50 [7]: 20.9 µM (active) | z-score [4, 17]: -0.264 (inactive) | z-score [4, 18]: 0.0624

CCOC(=O)C1=C[C@]2(CC)CCCN3CCc4c(n1c1ccccc41)[C@@H]32
AC50 [7]: 26.4 µM (active) | fold fluorescence [9]: 12.8 [at 142.7 µM] (inactive) | outcome [10]: inactive | z-score [4, 17]: 0.416 (inactive) and 0.251 (inactive) | z-score [4, 18]: 0.313 and -0.628 | remaining NAD [5]: 10 nM (inactive) | luciferase signal [8]: 52 AU (inactive) | z-score [6]: 0.33 (inactive) and -0.95 (inactive) and -0.445 (inactive)

COCCCC/C(=N\OCCN)c1ccc(C(F)(F)F)cc1
outcome [7]: inactive | fold change [3, 13]: 0.98 (inactive) and 0.926 (inactive) and 0.976 (inactive) | fold change [3, 14]: 1.02 and 0.609 and 0.939 | cell count [3, 15]: 9020 and 8820 and 7770 | cell count [3, 16]: 9200 and 9520 and 7960 | outcome [10]: inactive | z-score [4, 17]: 0.622 (inactive) | z-score [4, 18]: -0.626 | remaining NAD [5]: 10 nM (inactive) | luciferase signal [8]: 88 AU (inactive) | z-score [6]: -0.665 (inactive) and -0.645 (inactive)

Cc1cccc(N(C)C(=S)Oc2ccc3ccccc3c2)c1
outcome [7]: inactive | outcome [2]: inactive | fold change [3, 13]: 0.98 (inactive) and 0.897 (inactive) and 0.793 (inactive) | fold change [3, 14]: 1.24 and 1.29 and 1.54 | cell count [3, 15]: 8090 and 8100 and 9280 | cell count [3, 16]: 8260 and 9020 and 11700 | z-score [4, 17]: -0.305 (inactive) and 0.185 (inactive) | z-score [4, 18]: 0.765 and 0.376 | remaining NAD [5]: 10 nM (inactive) | luciferase signal [8]: 112 AU (inactive)

CN1CCN2c3ccccc3Cc3ccccc3C2C1 (centres undefined)
outcome [7]: inactive | outcome [10]: inactive | z-score [4, 17]: -0.437 (inactive) and -0.163 (inactive) and -1.32 (inactive) | z-score [4, 18]: 0.688 and 0.138 and 0.514 | remaining NAD [5]: 10 nM (inactive) | luciferase signal [8]: 48 AU (inactive) | z-score [6]: -0.385 (inactive) and 2.53 (active) and -0.36 (inactive)

CC(C)NCC(O)COc1ccc(COCCOC(C)C)cc1 (centres undefined)
outcome [7]: inactive | outcome [10]: inactive | z-score [4, 17]: -0.423 (inactive) and -0.586 (inactive) | z-score [4, 18]: 0.385 and -0.329 | remaining NAD [5]: 10 nM (inactive) | luciferase signal [8]: 84 AU (inactive) | z-score [6]: 0.495 (inactive) and 0.79 (inactive) and 0.73 (inactive)

CN1CCN(CCCN2c3ccccc3Sc3ccc(Cl)cc32)CC1
AC50 [7]: 16.6 µM (active) | z-score [4, 17]: -0.995 (inactive) | z-score [4, 18]: -0.206 | remaining NAD [5]: 10 nM (inactive) | luciferase signal [8]: 80 AU (inactive) | z-score [6]: -1.35 (inactive) and -1.42 (inactive)

CC(c1cc2ccccc2s1)N(O)C(N)=O (centres undefined)
outcome [7]: inactive | SSMD [11]: 2.48 | cell count [11]: 7010 | plate-normalised HSF1 focus index [11]: 1.14 (inactive) | z-score [4, 17]: -0.393 (inactive) and -0.528 (inactive) and -0.827 (inactive) | z-score [4, 18]: 0.713 and 0.986 and 1.26 | viability ([12]; at 0.000305 µM, OCI-C5x cells, with rucaparib 10 µM, 100% = cells with rucaparib alone): 111% (inactive) | viability ([12]; at 0.000305 µM, OCI-C5x cells, without rucaparib): 124% (inactive) | viability ([12]; at 0.000305 µM, OCI-P5x cells, with rucaparib 20 µM, 100% = cells with rucaparib alone): 77.5% (active) | viability ([12]; at 0.000305 µM, OCI-P5x cells, without rucaparib): 83.5% (active) | viability ([12]; at 0.00122 µM, OCI-C5x cells, with rucaparib 10 µM, 100% = cells with rucaparib alone): 98.9% (active) | viability ([12]; at 0.00122 µM, OCI-C5x cells, without rucaparib): 121% (inactive) | viability ([12]; at 0.00122 µM, OCI-P5x cells, with rucaparib 20 µM, 100% = cells with rucaparib alone): 61% (active) | viability ([12]; at 0.00122 µM, OCI-P5x cells, without rucaparib): 79.9% (active) | viability ([12]; at 0.00488 µM, OCI-C5x cells, with rucaparib 10 µM, 100% = cells with rucaparib alone): 128% (inactive) | viability ([12]; at 0.00488 µM, OCI-C5x cells, without rucaparib): 122% (inactive) | viability ([12]; at 0.00488 µM, OCI-P5x cells, with rucaparib 20 µM, 100% = cells with rucaparib alone): 48.8% (active) | viability ([12]; at 0.00488 µM, OCI-P5x cells, without rucaparib): 63.4% (active) | viability ([12]; at 0.0195 µM, OCI-C5x cells, with rucaparib 10 µM, 100% = cells with rucaparib alone): 119% (inactive) | viability ([12]; at 0.0195 µM, OCI-C5x cells, without rucaparib): 125% (inactive) | viability ([12]; at 0.0195 µM, OCI-P5x cells, with rucaparib 20 µM, 100% = cells with rucaparib alone): 47.6% (active) | viability ([12]; at 0.0195 µM, OCI-P5x cells, without rucaparib): 63.9% (active) | viability ([12]; at 0.0781 µM, OCI-C5x cells, with rucaparib 10 µM, 100% = cells with rucaparib alone): 103% (inactive) | viability ([12]; at 0.0781 µM, OCI-C5x cells, without rucaparib): 125% (inactive) | viability ([12]; at 0.0781 µM, OCI-P5x cells, with rucaparib 20 µM, 100% = cells with rucaparib alone): 97.3% (active) | viability ([12]; at 0.0781 µM, OCI-P5x cells, without rucaparib): 118% (inactive) | viability ([12]; at 0.313 µM, OCI-C5x cells, with rucaparib 10 µM, 100% = cells with rucaparib alone): 113% (inactive) | viability ([12]; at 0.313 µM, OCI-C5x cells, without rucaparib): 121% (inactive) | viability ([12]; at 0.313 µM, OCI-P5x cells, with rucaparib 20 µM, 100% = cells with rucaparib alone): 115% (inactive) | viability ([12]; at 0.313 µM, OCI-P5x cells, without rucaparib): 123% (inactive) | viability ([12]; at 1.25 µM, OCI-C5x cells, with rucaparib 10 µM, 100% = cells with rucaparib alone): 109% (inactive) | viability ([12]; at 1.25 µM, OCI-C5x cells, without rucaparib): 124% (inactive) | viability ([12]; at 1.25 µM, OCI-P5x cells, with rucaparib 20 µM, 100% = cells with rucaparib alone): 106% (inactive) | viability ([12]; at 1.25 µM, OCI-P5x cells, without rucaparib): 124% (inactive) | viability ([12]; at 5 µM, OCI-C5x cells, with rucaparib 10 µM, 100% = cells with rucaparib alone): 113% (inactive) | viability ([12]; at 5 µM, OCI-C5x cells, without rucaparib): 129% (inactive) | viability ([12]; at 5 µM, OCI-P5x cells, with rucaparib 20 µM, 100% = cells with rucaparib alone): 105% (inactive) | viability ([12]; at 5 µM, OCI-P5x cells, without rucaparib): 116% (inactive) | remaining NAD [5]: 10 nM (inactive) | luciferase signal [8]: 36 AU (inactive) | z-score [6]: 0.465 (inactive) and 0.63 (inactive)

COc1cc([C@H]2Oc3cc([C@H]4Oc5cc(O)cc(O)c5C(=O)[C@@H]4O)ccc3O[C@@H]2CO)ccc1O
outcome [7]: inactive | outcome [2]: inactive | luciferase signal [8]: 64 AU (inactive)

CC(=O)Oc1ccccc1C(=O)Nc1ncc([N+](=O)[O-])s1
AC50 [7]: 9.59 µM (active) | outcome [2]: inactive | fold change [3, 13]: 1.08 (inactive) and 0.866 (inactive) | fold change [3, 14]: 1.12 and 1.29 | cell count [3, 15]: 2500 and 6120 | cell count [3, 16]: 2310 and 7070 | z-score [4, 17]: -0.496 (inactive) and -0.13 (inactive) | z-score [4, 18]: -2.39 and 0.602 | remaining NAD [5]: 10 nM (inactive) | z-score [6]: -1.79 (inactive)
